Screening data: PubChem, National Center for Advancing Translational Sciences (NCATS)
VACV Venus inh – qHTS for Stage-Specific Inhibitors of Vaccinia Orthopoxvirus: Venus Reporter Primary qHTS; Vaccinia virus Venus reporter expression, fluorescence; actives 0.46% (n = 330,000); Potency, µM (series often up to 36.5 µM), for inactives: at the top dose activity change, negative = inhibition, hits mostly inhibitors; calls by dose curve; tested in A549 cells; note: potency is the fitted concentration of half-maximal effect; nearly all actives have a fitted effect of over 30% in size
Marburg entry inh – qHTS for inhibitors of binding or entry into cells for Marburg Virus. actives 1.8% (n = 300,000). Marburg virus pseudotyped entry inhibition, cell reporter. AID 540276, 2011. Potency, µM (series often up to 37.8 µM), without a hit: at the highest dose activity change, negative = inhibition, most hits filed as inhibitors; calls by dose curve; tested in HEK293 cells; note: potency is the fitted concentration of half-maximal effect
HCV inhibitor – qHTS Assay for Inhibitors of Hepatitis C Virus (HCV); Potency, µM (highest dose often 41.8 µM), inactives show at the highest dose activity change, negative = inhibition, most hits filed as inhibitors; Huh7.5.1 HCVcc-Cre infection, luciferase reporter, 44 h; actives 3.4% (n = 340,000); active = well fitted inhibition curve with a large enough effect; inconclusive = small, poorly fitted or top-dose-only effect, or another doubt; inactive = no such curve, though single readings can be large or run the other way; note: potency is the fitted concentration of half-maximal effect
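HCVcc-Cre virus at an moi near 0.5 was added right after compound to cells cultured 4 h from seeding (1,000 cells/well). Luciferase activity was determined 44 h later, 15 min after substrate addition at RT.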
LASV entry inh – qHTS for Inhibitors of binding or entry into cells for Lassa Virus; Lassa virus pseudotype entry inhibition, cell reporter; Potency, µM (top dose mostly 37.9 µM), for the others: at the highest dose activity change, negative = inhibition, hits mostly inhibitors; actives 1.2% (n = 300,000); AID 540256, 2011; calls by dose curve; tested in HEK293 cells; note: potency is the fitted concentration of half-maximal effect; nearly all actives have a fitted effect of over 50% in size
HCMV inh – qHTS Assay for inhibitors of the human cytomegalovirus (HCMV) | HFF cells, HCMV-luciferase reporter, 72 h; active compounds read low | AID 1259415, 2018 | activity change, negative = inhibition, % at 57.5 µM | actives 4.5% (n = 410,000); in the data active = activity change below about -60%; inconclusive = no clear call, values can overlap the other calls; inactive = above about -39%
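Cell-based, HFFs, 1000 cells/well, 16 h 37C; cpds in DMSO + HCMV-luc, MOI 1 PFU/cell; 72 h 37C; OneGlo luminescence after 5 min RT; norm. to buffer vs Salinomycin 10uM.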
Vaccinia mCherry – qHTS for Stage-Specific Inhibitors of Vaccinia Orthopoxvirus: mCherry Reporter Primary qHTS; Vaccinia virus mCherry reporter infection, fluorescence; Potency, µM (highest dose often 36.5 µM), without a hit: at the highest dose activity change, negative = inhibition, actives largely listed as inhibitors; actives 0.63% (n = 310,000); calls by dose curve; tested in A549 cells; note: potency is the fitted concentration of half-maximal effect; nearly all actives have a fitted effect of over 35% in size
Numbers without * were called inactive; [ ] = remark or other dose. Most compounds without a hit are left out; they make up all but 7.8% or so of the library. % is set by controls: 0 for no effect and ±100 for the full control effect.

CCCc1cc(C(=O)Nc2ccccc2C(=O)OC)no1 was read as VACV Venus inh -3%, HCV inhibitor 10µM*, HCMV inh 82 and Vaccinia mCherry inactive.
Screening C=C(C)CCC(C)N1CCC(n2nccc2NC(=O)CCOc2ccccc2)CC1 (stereo unspecified) returned VACV Venus inh -18%, Marburg entry inh -19%, HCV inhibitor -21%, LASV entry inh inconclusive, HCMV inh -89* and Vaccinia mCherry -11%.
COc1ccc(-c2nc3sc(CCNS(=O)(=O)c4ccccc4)c(C)n3n2)cc1 was read as VACV Venus inh -19%, LASV entry inh -30%[46.1 µM], HCMV inh inconclusive and Vaccinia mCherry -19%.
Cc1cccc(C(=O)NC(=S)Nc2cccc3nc(C)ccc23)c1 was read as VACV Venus inh -27%, Marburg entry inh -10%, LASV entry inh inconclusive, HCMV inh -21 and Vaccinia mCherry inactive.
`COc1ccc(N2CCN(C(=O)C(C)n3nc(C)c4sc5ccccc5c4c3=O)CC2)cc1` (stereo unspecified) gave VACV Venus inh 0%, Marburg entry inh inconclusive, LASV entry inh inconclusive, HCMV inh 29 and Vaccinia mCherry -12%.
`Cc1ccc([C@H]2C[C@@H](O)[C@H](n3cc(-c4ccc(F)cc4)nn3)CN2C(=O)c2cccs2)cc1` gave VACV Venus inh -20%, LASV entry inh inconclusive, HCMV inh 31 and Vaccinia mCherry -10%.
For COC(=O)C1=C(C)N(Cc2ccccc2)C(=NCCc2cccnc2)N[C@H]1c1ccc(Br)cc1 the results were VACV Venus inh 13µM*, HCV inhibitor 2.8µM* and Vaccinia mCherry inconclusive.
Screening COC[C@@H]1CCCN1c1ccc2c(c1)O[C@@H](COCc1ccccc1)CN([C@H](C)c1ccccc1)S2(=O)=O returned VACV Venus inh 3%, HCMV inh -65* and Vaccinia mCherry 1%.
For CN(CCOc1ccc(-c2ccn(S(=O)(=O)c3ccc(Cl)cc3)n2)cc1)c1ccccn1 the results were Marburg entry inh -25%, HCV inhibitor 1.1µM*, LASV entry inh inconclusive and HCMV inh -33.
For CCOC(=O)c1cnc2ccc(OCC)cc2c1N1CCN(c2cccc(Cl)c2)CC1 the results were VACV Venus inh -5%, Marburg entry inh 12%[46.1 µM], LASV entry inh -27%[46.1 µM], HCMV inh 40 and Vaccinia mCherry -25%.
Screening CC(C)c1ccc(OCc2cccc(C(=O)N/N=C/c3cccnc3)c2)cc1 returned VACV Venus inh -17%, Marburg entry inh 1.4µM*, HCV inhibitor inconclusive, LASV entry inh inconclusive, HCMV inh 171 and Vaccinia mCherry -22%.
Screening CC1CCCC(C)N1/N=C/c1c[nH]c2ccc(Br)cc12 (stereo unspecified) returned VACV Venus inh inconclusive, Marburg entry inh inconclusive, HCV inhibitor -13%, LASV entry inh -9%, HCMV inh -78* and Vaccinia mCherry inconclusive.
Screening CC(=O)N1c2ccc(S(=O)(=O)N3CCN(c4cccc(Cl)c4)CC3)cc2CC1C (stereo unspecified) returned VACV Venus inh -20%, Marburg entry inh -1%[46.1 µM], LASV entry inh -8%[46.1 µM], HCMV inh 8 and Vaccinia mCherry -18%.
COc1cccc(-c2nnc3n2N=C(C(C)(C)C)CS3)c1 was read as Marburg entry inh -12%, HCV inhibitor 11µM*, LASV entry inh -13% and HCMV inh -98*.
Cc1ccc2[nH]c3c(N4CCOCC4)ncnc3c2c1 was read as VACV Venus inh -19%, Marburg entry inh -29%[46.1 µM], HCV inhibitor inconclusive, LASV entry inh 7%, HCMV inh inconclusive and Vaccinia mCherry -26%.
`CCOC(=O)CSc1nc(Cc2ccccc2)nc2ccccc12` gave VACV Venus inh -10%, Marburg entry inh 4%[46.1 µM], HCV inhibitor -21%, LASV entry inh -2%[46.1 µM], HCMV inh -66* and Vaccinia mCherry inactive.
`COc1ccc(-c2cc(-c3cccs3)c(C#N)c(SCC(=O)NCc3ccccc3OC)n2)cc1` gave VACV Venus inh 8%, Marburg entry inh inconclusive, HCV inhibitor inconclusive, LASV entry inh inconclusive, HCMV inh -61* and Vaccinia mCherry -5%.
`CC(=O)Nc1cccc(-c2ccnc3c2CC(C)(C(=O)Nc2ccccc2)O3)c1` (stereo unspecified) gave VACV Venus inh -12%, HCMV inh inconclusive and Vaccinia mCherry inconclusive.
Cc1ccc(C)c(N2CCN(C(=O)CCn3c(=O)[nH]c4ccccc4c3=O)CC2)c1 was read as VACV Venus inh -20%, LASV entry inh -12%[46.1 µM], HCMV inh -18 and Vaccinia mCherry -27%.
Screening COCCn1c(C)cc(C(=O)COC(=O)c2ccc3c(c2)NC(=O)CS3)c1C returned VACV Venus inh -9%, Marburg entry inh inconclusive, HCV inhibitor inconclusive, LASV entry inh 29%, HCMV inh 6 and Vaccinia mCherry -11%.
For COC(=O)c1c(OCC2CCCN(C)C2)cc(=O)n2c1CCN(Cc1ccc(OC)c(O)c1)CC2 (stereo unspecified) the results were VACV Venus inh -3% and Vaccinia mCherry -1%.
For O=C(Nc1ccccc1)Nc1ncc([N+](=O)[O-])s1 the results were VACV Venus inh inconclusive, Marburg entry inh inconclusive, HCV inhibitor inconclusive, LASV entry inh 7.1µM*, HCMV inh -98* and Vaccinia mCherry 10µM*.
O=[N+]([O-])c1ccccc1-c1onc(-c2ccccc2Br)c1Br was read as HCMV inh 11.
C/C(=N\NC(=S)NC(C)C)c1ccc(Cl)s1 was read as VACV Venus inh -28%, Marburg entry inh -12%, HCV inhibitor 6.3µM*, LASV entry inh -1%, HCMV inh -30 and Vaccinia mCherry -18%.
Screening COC1CCCC(c2nc(N)nc(SC)c2C#N)C1 (stereo unspecified) returned Marburg entry inh 4%.
Screening CC(C)(C)c1ccc(-n2ncc3c2CCCC3NC(=O)C2(C(N)=O)CC2)cc1 (stereo unspecified) returned HCV inhibitor inconclusive and HCMV inh -96*.
For COc1ccc(NC(=O)COc2ccccc2Cc2ccccc2)cc1S(N)(=O)=O the results were VACV Venus inh -29%, Marburg entry inh inconclusive, HCV inhibitor 10µM*, LASV entry inh inconclusive, HCMV inh -73* and Vaccinia mCherry inconclusive.
